26 compounds from PubChem BioAssay (NCI) can be followed below.

SMILES strings stand for the structures. This is part of a sample that, as a whole, favours compounds with a hit. Of some 83,000 tested, about 20% had one in any assay.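 Activity criterion: percent growth below 10, measured after cells in 96-well plates were exposed to a single compound concentration for 48 hours.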 Values without a mark were called inactive. Active and inactive are the calls of the source.

The experiment relates to HL-60(TB) leukemia. Nature of the experiment: NCI-60 one-dose screen, 48 h (100 = growth as untreated, 0 = no growth, -100 = all killed). The conditions noted are these: 10 µM unless noted.
Consider `O=C(CCCN1C(=O)/C(=C/c2ccccc2F)SC1=S)N1CCOCC1`, for which the growth was 93.5%.

With `O=C1c2c(c3c4cc(O)ccc4oc3c3[nH]c4ccccc4c23)C(=O)N1O`, the growth is 9.22% (active). As for `O=C(CCn1cc[n+](CC(=O)c2ccc(-c3ccccc3)cc2)c1)Nc1cccc2cccnc12`, the figure is 13.9%; as for `O=C1c2c(c3c4cc(Br)ccc4[nH]c3c3ccc4ccccc4c23)C(=O)N1CCN1CCCCC1`, 1.48% (active). As for `Cc1ccccc1NC(=O)Nc1nc2ccc([N+](=O)[O-])cc2s1`, the figure is -27.7% (active); as for `COc1ccc(COc2ccc(/C=C3/C(=O)Nc4cc(Cl)ccc43)cc2)cc1`, 119%. The value for `CCCCCCN1C=C/C(=C\C(=O)n2ccc3ccccc32)c2ccccc21` was 24.7%. For `CSc1ccc2c(c1)N(C(=O)/C(C#N)=C/c1c[nH]c3ccccc13)c1ccccc1S2`, the growth was 12.8%. In the case of `O=C(N/N=C\c1ccc([N+](=O)[O-])cc1)c1ccc2nc(-c3ccc(Br)cc3)[nH]c2c1`, the growth was 1.86% (active). As for `Cc1ccc(-c2nnc(SCc3ccc(O)c4ncccc34)n2-c2ccccc2)cc1`, the figure is 0.292% (active); as for `Nc1ncc(-c2ccc3ncnc(N4CCc5cc(F)c(Cl)cc54)c3c2)cc1CO`, -23.4% (active); as for `Cc1ccc(-c2csc(N/N=C/c3nc4ccccc4n3C3CC3)n2)cc1`, 7.25% (active). The value for `COC1CCN(Cc2ccc3c(NNC(=O)c4cnccn4)nc4cc(F)ccc4n23)C1` (stereo unspecified) was -19.4% (active); that for `CN1CCN(Cc2ccc(NC(=O)c3cncc(C#Cc4cnc5ccc(NC6CCOCC6)nn45)c3)cc2C(F)(F)F)CC1` was -45.2% (active); that for `CC1=C(C)C(=O)C(Nc2ccc3c(c2)OCO3)=C(Br)C1=O` was 44.2%. As for `CC(C)NC(=O)c1cc(-c2ccc(NC(=O)Nc3ccc(F)cc3)cc2)nc2cccnc12`, the figure is 105%; as for `N#Cc1c(NC(=O)c2cccc(C(F)(F)F)c2F)sc2c1CCC(=O)C2`, -17.4% (active). `C#C[C@]1(O)CC[C@H]2[C@@H]3CC=C4c5sc(NCc6ccccc6)nc5CC[C@]4(C)[C@H]3CC[C@@]21C`: the growth was 24%. The value for `Cc1ccc2c(n1)C(=O)C(Cl)=C(Nc1ccc(C(C)C)cc1)C2=O` was -0.278% (active); that for `O=C(NCCN1CCCC1)c1ccc(-c2nc3ccc4[nH]ncc4c3c3c2CCCC3)cc1` was -49.8% (active); that for `O=C(/C=C/c1cccc(O)c1)c1ccc(O)cc1` was 72.3%.

For `C#CCOc1ccc(-c2csc(NC(=O)C=C)n2)cc1NS(=O)(=O)c1cccc2c(N(C)C)cccc12`, the growth is -4.97% (active).

Take `CC(=O)NC(C)(C)C(=O)N1CCC[C@H]1C(=O)NC(C)(C)C(=O)N[C@@H](C)C(=O)NC(C)(C)C(=O)N[C@@H](C)C(=O)N[C@@H](CCC(N)=O)C(=O)NC(C)(C)C(=O)N[C@H](C(=O)NC(C)(C)C(=O)NCC(=O)N[C@@H](CC(C)C)C(=O)NC(C)(C)C(=O)N1CCC[C@H]1C(=O)N[C@H](C(=O)NC(C)(C)C(=O)NC(C)(C)C(=O)N[C@@H](CCC(N)=O)C(=O)N[C@@H](CCC(N)=O)C(=O)N[C@H](CO)Cc1ccccc1)C(C)C)C(C)C`: the growth is 95.6% [4.25 µM]. The value for `C#C[C@]1(O)CC[C@H]2[C@@H]3CC=C4c5sc(Nc6cc(Cl)ccn6)nc5CC[C@]4(C)[C@H]3CC[C@@]21C` was 2.68% (active). The value for `Oc1[nH]c2ccc(Cl)cc2c1N=Nc1nc(N=Nc2c(O)[nH]c3ccc(Cl)cc23)nc(N2CCOCC2)n1` was 72.2%. The value for `CS(=O)(=O)c1ccc(-c2nn(-c3ccccc3)cc2/C=N/NC(=O)c2nc(N)n[nH]2)cc1` was 76.8%.
